# Test results from PubChem BioAssay (EPA / NIEHS).
# Inconclusive results are not listed. Calls of active or inactive are those of the source. The calls were made as follows: active = hit-call score of the fitted dose curve at least 0.9, where 1 is the maximum; inconclusive = response in the unintended direction; inactive = score below 0.9.
# Read-out: Cytochrome P450 2C19 (Homo sapiens) (UniProt P33261)
# Test: CLD_CYP2C19_48hr: CellzDirect (CLD) Gene Expression Assay for xenobiotic metabolism (CYP2C19) at 48 hours (AID 2283700);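 also: fitted upward so actives raise CYP2C19 mRNA above the 0.2% DMSO vehicle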
# Protocol: CLD_48hr is a cell-based, multiplexed-readout assay that uses hepatocyte, a human liver primary cell, with measurements taken at 48 hours after chemical dosing in a 96-well plate.CLD_CYP2C19_48hr is one of 16 assay component(s) measured or calculated from the CLD_48hr assay. It is designed to make measurements of mRNA induction, a form of inducible reporter, as detected with chemiluminescence signals by Quantitative Nuclease Protection Assay (qNPA) technology.Data from the assay component CLD_CYP2C19_48hr was analyzed at the endpoint, CLD_CYP2C19_48hr, in the positive analysis fitting direction relative to DMSO as the negative control and baseline of activity. Using a type of inducible reporter, gain-of-signal activity can be used to understand changes in the reporter gene as they relate to the gene CYP2C19. Furthermore, this assay endpoint can be referred to as a primary readout. To generalize the intended target to other relatable targets, this assay endpoint is annotated to the cyp intended target family, where subfamily is xenobiotic metabolism.
# Human hepatocyte cultures were treated daily for two consecutive days with fresh dosing solutions containing appropriate concentrations of the 320 ToxCast chemicals (chemical identities were blinded to CellzDirect and other ToxCast collaborators), vehicle control (0.2% DMSO), and positive control inducers as summarized in Table 1. Due to the large number of treatment groups and chemicals examined, the ToxCast chemicals were divided into two groups (spanning two independent cultures of hepatocytes from separate donor preparations (Hu778: ToxCast plates 1 and 2; Hu776: ToxCast plates 3 and 4). Each preparation of human hepatocyte cultures was treated with respective vehicle control, medium only control, set of six positive controls/reference chemicals for the five hepatic receptor pathways, and a subset of eight of the ToxCast chemicals (indoxacarb, pyrithiobac-sodium, norflurazon, cyhalofop-butyl, methomyl, thiram, acetochlor, and propiconazole). These replicate data, coupled with internal replicates designed within the blinded ToxCast chemical library, provided additional data to evaluate interindividual differences between hepatocyte preparations and their potential impact on chemical profiles.Cell morphology and integrity were evaluated using phase-contrast microscopy as an indicator of hepatocyte cell health (Tyson & Green, 1987). Cultures for each treatment group (i.e., media, vehicle [0.2% DMSO], positive control inducers [multiple concentrations], and the ToxCast chemicals [multiple concentrations]) were observed and cell morphology was assessed relative to vehicle control cultures at each harvest time point (0, 6, 24, or 48 h). […] Images were evaluated at the conclusion of the study to assess changes in cell integrity and account for the effects of chemical exposure on uncharacteristic changes in concentration-dependent gene expression profiles. The results from these determinations of apparent cytotoxicity were annotated (yes/no) alongside the corresponding qNPA data for reference.At the conclusion of each treatment period, hepatocyte cultures (96-well) were washed with 1 volume of HBSS, lysed by addition of 25 ul ArrayPlate lysis buffer (HTG, Tucson, AZ), and 70 ul/well of Denaturation Oil, denatured by incubation at 95C for 10 min, and frozen at approximately -70C until analysis by nuclease protection assay (qNPA) (Roberts et al., 2007). For qNPA analysis, cell lysates were thawed at 50C for approximately 30 min, qNPA probes were added, and samples were incubated at 95C for 10 min to begin the detection process by denaturing the target RNA, dissociating the duplexes and secondary structure hybridization. At the conclusion of the hybridization period, S1 nuclease reagent was added to each sample to digest all nonprotected nucleotides at 50C for 60-90 min. […]
# Sequence of Cytochrome P450 2C19 (Homo sapiens) (P33261 whole entry, looked up): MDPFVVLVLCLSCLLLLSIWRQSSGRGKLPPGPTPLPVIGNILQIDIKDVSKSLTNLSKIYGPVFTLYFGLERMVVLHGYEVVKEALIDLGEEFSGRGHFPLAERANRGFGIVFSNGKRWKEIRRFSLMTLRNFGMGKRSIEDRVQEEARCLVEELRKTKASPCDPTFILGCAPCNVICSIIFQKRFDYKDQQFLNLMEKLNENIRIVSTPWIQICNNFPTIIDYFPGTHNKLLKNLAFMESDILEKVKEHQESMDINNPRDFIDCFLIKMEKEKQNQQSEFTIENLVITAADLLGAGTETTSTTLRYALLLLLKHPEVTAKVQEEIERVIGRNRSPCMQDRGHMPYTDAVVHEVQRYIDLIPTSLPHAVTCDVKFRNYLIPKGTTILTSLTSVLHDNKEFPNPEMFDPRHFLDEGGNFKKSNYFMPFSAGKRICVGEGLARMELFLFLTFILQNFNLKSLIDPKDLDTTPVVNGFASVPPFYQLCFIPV
row,Compound,outcome
1,CCc1cnc(C2=NC(C)(C(C)C)C(=O)N2)c(C(=O)O)c1 (stereo not given),inactive
2,CCOP(=O)(OCC)Oc1cc(C)nc(C(C)C)n1,inactive
3,CCOP(=S)(OCC)Oc1ccc2c(C)c(Cl)c(=O)oc2c1,inactive
4,CC(=NC#N)N(C)Cc1ccc(Cl)nc1,inactive
5,COc1cccc(C(=O)NN(C(=O)c2cc(C)cc(C)c2)C(C)(C)C)c1C,inactive
6,Cc1nn(-c2cc(NS(C)(=O)=O)c(Cl)cc2Cl)c(=O)n1C(F)F,inactive
7,CC1=NNC(=O)N(/N=C/c2cccnc2)C1,inactive
8,CNC(=O)Oc1cccc2c1OC(C)(C)O2,inactive
9,CCCCOC(=O)[C@@H](C)Oc1ccc(Oc2ccc(C#N)cc2F)cc1,inactive
10,CC(C)=CC1C(C(=O)OCN2C(=O)C3=C(CCCC3)C2=O)C1(C)C (stereo not given),inactive
11,CCCCOC(=O)c1ccccc1C(=O)O,inactive
12,COP(=O)(NC(C)=O)SC (stereo not given),inactive
13,CCOP(=S)(OCC)SCCSCC,inactive
14,CCOP(=O)(NC(C)C)Oc1ccc(SC)c(C)c1 (stereo not given),inactive
15,CNC(=O)ON=C(C)SC,inactive
16,CC(C1CC1)C(O)(Cn1cncn1)c1ccc(Cl)cc1 (stereo not given),inactive
17,O=C(O)c1cc(Oc2ccc(C(F)(F)F)cc2Cl)ccc1[N+](=O)[O-],inactive
18,CCCOc1nn(C(=O)NS(=O)(=O)c2ccccc2C(=O)OC)c(=O)n1C,inactive
19,CN1COCN(Cc2cnc(Cl)s2)C1=N[N+](=O)[O-],inactive
20,CC(Oc1cccc(Cl)c1)C(=O)O (stereo not given),inactive
21,COc1cc(OC)nc(Sc2cccc(Cl)c2C(=O)O)n1,inactive
22,CNC(=O)ON=C(SC)C(=O)N(C)C,inactive
23,C[N+]1(C)CCCCC1,inactive
24,COP(=O)(OC)OC(Br)C(Cl)(Cl)Br (stereo not given),inactive
25,S=C1NCCN1,inactive
26,C#CC(C)(C)NC(=O)c1cc(Cl)cc(Cl)c1,inactive
27,Cc1ccn2nc(S(=O)(=O)Nc3c(F)cccc3F)nc2n1,inactive
28,C=C(C)[C@H]1Cc2c(ccc3c2O[C@@H]2COc4cc(OC)c(OC)cc4[C@@H]2C3=O)O1,inactive
29,CN(C)NC(=O)CCC(=O)O,inactive
30,CC1(C(=O)Nc2ccc(O)c(Cl)c2Cl)CCCCC1,inactive
